From PubChem BioAssay
Only some compounds are listed: those with a hit (about 1.2% of all), similar ones and a draw of the others.
ABHD5 PLIN5 PPI: ABHD5-PLIN5 protein interaction inhibition; Q00G26+Q8WTS1; Split G. princeps luciferase complementation, luminescence, 4 h; inhibition, % at 4 µM; 0.78% of 360,000 active; AID 602281;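 active = inhibition above the mean inhibition across every tested compound plus 3 SD, cut at about 22% in these data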
NOD2 RIPK2 PPI: blocks binding of human NOD2 to RIPK2 | O43353 | CHO BLA complementation NOD2-RIPK2, CCF4 ratio | inhibition, % at 4.98 µM | 0.38% of 360,000 active | AID 624267; in the data active = inhibition above about 21%
TLR4-MyD88 BLA: TLR4-MyD88 interaction inhibition in cells; 0.18% of 200,000 active; AID 861; HeLa CL3-4 TLR4/MyD88 BLA complementation, FRET ratio; inhibition, % at 8.4 µM; in the data active = inhibition above about 25%
TLR9-MyD88 inh: TLR9-MyD88 interaction inhibition. Q9NR96+Q99836. CHO BLA complementation TLR9-MyD88, CCF4 FRET ratio. inhibition, % at 4.98 µM. 0.21% of 340,000 active. AID 504734;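 active = inhibition above the mean over all tested compounds plus 3 SD, cut at about 21% in these data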
NOD2 RIPK2 conf: NOD2-RIPK2 interaction inhibition confirmed. shares compounds with NOD2 RIPK2 PPI. CHO cells, NOD2-RIPK2 BLA complementation, CCF4 FRET. inhibition, % at 4.98 µM. 70% of 1,200 active. AID 624370;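 active = mean inhibition across replicates above a set limit taken from the earlier primary screen, cut at about 21% in these data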
NOD2 BLA counter: hits BLA reporter in NOD2-RIPK2 inhibitor counterscreen. shares compounds with NOD2 RIPK2 PPI. inhibition, % at 4.98 µM. 57% of 1,200 active. CHO BLA reporter, CCF4 FRET ratio;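 active = mean inhibition above the low-control mean inhibition plus three low-control SD, cut at about 11% in these data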
A number is an active result; - = inactive; . = not tested or not shown.

SMILES	ABHD5 PLIN5 PPI	NOD2 RIPK2 PPI	TLR4-MyD88 BLA	TLR9-MyD88 inh	NOD2 RIPK2 conf	NOD2 BLA counter
O=[N+]([O-])c1ccc(N/N=C/c2ccccc2)c(F)c1	-	24.1	-	-	27.0	29.9
CCO[C@H]1OC(C(=O)N2CCN(Cc3ccc4c(c3)OCO4)CC2)=C[C@@H](c2csc3ccccc23)[C@@H]1CCCO	-	22.5	-	-	-	-
O=C1Cc2ccccc2C(=O)N1Nc1ccccc1	-	-	.	-	.	.
FC(F)(F)c1ccccc1Cc1c(-c2cccc(Cl)c2)nc2ccc(Br)cn12	-	-	.	.	.	.
CCOc1cc(C)c(Cl)cc1S(=O)(=O)NCc1ccco1	-	-	-	-	.	.
O=c1oc2cc(O)ccc2cc1-c1nc2ccccc2o1	-	56.9	.	.	54.2	68.5
CCc1ccc(NC(=O)CCCN2C(=O)C3CC=CCC3C2=O)cc1 (stereo not drawn)	-	-	.	-	.	.
COc1cccc(CN2CCC2(C)C(=O)Nc2cccc(Oc3ccccc3)c2)c1F (stereo not drawn)	-	-	.	.	.	.
Clc1cccc(Cl)c1CSc1nnc(CN2CCOCC2)n1-c1ccccc1	-	-	-	-	.	.
CN(C)CCNC(=O)C(c1ccccc1)c1ccccc1	-	-	.	-	.	.
CC(=O)Oc1ccc2cc(-c3cccnc3)c(=O)oc2c1	-	30.5	.	-	29.6	44.6
Cc1cc(C)c(NC(=O)CCCN2CCN(C)CC2)c(C)c1	-	-	-	-	.	.
Cc1ccc(-c2nc3sc4c(N)ncnc4c3c3c2CCCC3)cc1	-	-	-	-	.	.
COc1ccc(CCN2CC(C(=O)NCCc3ccccc3C)CCC2=O)cc1 (stereo not drawn)	-	-	.	-	.	.
Cc1cc2[nH]c3c4ccccc4nc(C)c3c2cc1C	-	21.4	.	-	26.1	-
CCCOc1ccc(NC(=O)C2CC(=O)N/C(=N/N=C(C)/C=C/c3ccc(N(C)C)cc3)S2)cc1 (stereo not drawn)	-	22.2	-	-	-	25.6
Cc1cc(C)c(C(=O)/C=C/c2ccc3c(c2)OCO3)c(=O)[nH]1	-	-	-	-	.	.
COc1ccc(NC(=O)C(c2cc3ccccc3o2)n2c(=O)c(-c3cc4ccccc4[nH]3)nc3ccccc32)cc1 (stereo not drawn)	-	51.4	.	.	46.1	67.5
COc1ccc(NC(=O)C(c2ccc(OC)cc2)n2c(=O)c(-c3cc4ccccc4[nH]3)nc3ccccc32)cc1 (stereo not drawn)	-	44.0	.	.	40.3	66.1
COC(=O)c1cccc(-n2sc3ccccc3c2=O)c1	91.4	40.4	.	-	36.4	13.3
Cc1ccnc(N/C=C(\C#N)c2nc(-c3cccc(Br)c3)cs2)c1	-	27.0	-	-	30.0	29.7
CCC[C@H]1CN(c2ccc(Br)cc2)C(=O)[C@@H]1CC(=O)Nc1ccccc1	-	-	.	-	.	.
COc1ccc(NC(=O)C(c2ccc(C#N)cc2)n2c(=O)c(-c3cc4ccccc4[nH]3)nc3ccccc32)cc1 (stereo not drawn)	-	56.5	.	.	54.5	72.0
O=C(CN(Cc1ccc(Br)cc1)S(=O)(=O)c1ccccc1)NCc1cccnc1	-	-	.	-	.	.
COc1ccc(C(=O)N/N=C/c2sc3ccccc3c2O)cc1	-	21.8	-	-	-	-
SMILES	ABHD5 PLIN5 PPI	NOD2 RIPK2 PPI	TLR4-MyD88 BLA	TLR9-MyD88 inh	NOD2 RIPK2 conf	NOD2 BLA counter
Cc1cc(C)c2sc(N(CCCN(C)C)C(=O)c3ccc(S(=O)(=O)N4CCc5ccccc5C4)cc3)nc2c1	-	23.9	.	-	30.1	16.5
CCOC(=O)c1nn(-c2ccccc2)c2nnc(Cc3ccccc3)c(=O)n12	-	-	-	-	.	.
CC(C)(C)OC(=O)NCCCCCNC(=O)c1[nH]cnc1C(=O)N[C@@H](Cc1ccccc1)C(=O)OC(C)(C)C	-	31.0	.	-	-	-
Cc1cccc(CCNS(=O)(=O)c2ccc3c(c2)NC(=O)C(C)S3)c1 (stereo not drawn)	-	-	.	-	.	.
CC1C=CC(C)C(C(=O)c2ccccc2)C1C(=O)c1ccccc1 (stereo not drawn)	-	29.6	.	-	-	-
COc1ccc(C)c2sc(NC(=O)c3cccc(N4C(=O)CCC4=O)c3)nc12	-	21.7	.	-	-	-
